Most compounds without a hit are left out; they make up all but 3.5% or so of the library.
MITF inh = human MITF inhibition, primary screen. O75030. AlphaScreen MITF homodimerization, bead proximity signal. inhibition, % at 2.6 µM. 650,000 tested, 0.91% active; in the data active = inhibition above about 50%;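 also: 0% = vehicle wells with protein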
TEAD-YAP block = TEAD-YAP interaction inhibition; HEK-TIYL cells, TEAD-Gal4/YAP UAS-luciferase luminescence; inhibition, % at 9.12 µM; 640,000 tested, 1.4% active; in the data active = inhibition above about 32%;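 also: 0% = median of test compound wells and 100% = reference inhibitor wells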
FBW7 act = human FBW7 E3 ligase activation, primary screen. Q969H0. AlphaScreen FBW7–phospho-cyclin E peptide binding, activator screen. normalized activity (activation), % at 26.1 µM. 650,000 tested, 0.13% active; in the data active = normalized activity above about 1.9%;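 also: purified mutant Fbw7 with reduced substrate affinity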
GPR151 ag = human GPR151 activation | Q8TDV0 | PathHunter beta-arrestin GPR151 cells, luminescence | activation, % at 11.2 µM | 650,000 tested, 1% active | AID 1508602; in the data active = activation above about 4.9%;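 also: 0% = median of compound wells and 100% = cells with positive control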
Target sequence (Q8TDV0 whole entry, looked up): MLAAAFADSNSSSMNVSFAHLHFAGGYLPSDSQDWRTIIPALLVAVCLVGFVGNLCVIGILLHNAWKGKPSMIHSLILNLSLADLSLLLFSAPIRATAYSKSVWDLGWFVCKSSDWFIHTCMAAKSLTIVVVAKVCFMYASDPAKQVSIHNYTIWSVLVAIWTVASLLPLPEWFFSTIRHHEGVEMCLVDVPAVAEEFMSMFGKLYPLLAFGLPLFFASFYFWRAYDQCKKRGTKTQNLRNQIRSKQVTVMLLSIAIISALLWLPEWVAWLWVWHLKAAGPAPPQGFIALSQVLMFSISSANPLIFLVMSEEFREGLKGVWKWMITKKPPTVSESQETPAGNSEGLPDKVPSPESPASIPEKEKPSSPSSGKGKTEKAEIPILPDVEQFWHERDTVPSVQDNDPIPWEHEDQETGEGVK
GPR151 conf act = confirmation of human GPR151 activators. 6,700 tested, under 10 active. GPR151 PathHunter beta-arrestin cells, luminescence, 90 min; % of EA-reagent control over plate median. activation, % at 11.2 µM. shares compounds with GPR151 ag;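 active = mean percent activation across replicates above the confirmation screen cutoff of 4.91%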
GPR119 counter = GPR119 activation, counter-screen for GPR151 activators. GPR119 PathHunter beta-arrestin cells, luminescence, 90 min; 0 = compound-well median, 100 = enzyme-acceptor control. activation, % at 11.2 µM. 6,700 tested, 0.3% active. shares compounds with GPR151 ag;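 active = mean percent activation in the counterscreen above 29.09%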;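 also: counterscreen on off-target GPR119 to flag nonselective hits from the GPR151 activator screen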
* marks the source's active call; other numbers are inactive results; / = no result shown.

SMILES	MITF inh	TEAD-YAP block	FBW7 act	GPR151 ag	GPR151 conf act	GPR119 counter
COC(=O)c1ccc(/C=N\NC(=O)CNc2ccc(C)cc2)cc1	1	-2	0	1	/	/
COc1ccc(CCNCc2ccc(-n3ccnc3)cc2)cc1	36	-1	0	-1	/	/
CCOc1ccc(/C=C(\C#N)c2[nH]nc(N)c2C#N)cc1OC	5	-12	0	5.6*	0	-7
COc1ccc(CN(C)CC(=O)Nc2ccc(C(N)=O)cc2)c(OC)c1OC	-5	1	0	5.0*	1	12
Cc1nn(C)c(C)c1-c1ccc2nc(C(C)C)[nH]c(=O)c2c1	-10	3	0	5.6*	-1	1
CC1CCN(S(=O)(=O)c2coc(C(N)=O)c2)CC1	-9	-14	0	10*	0	11
O=C1N[C@@H](Cc2ccc(O)cc2)C(=O)N2CCN(C(=O)c3ccc(C(F)(F)F)cc3)C[C@H]12	-21	15	1	-1	/	/
CCOCCCNC(=S)N1CCC(NC(=O)c2ccco2)CC1	6	-3	0	5.9*	0	-2
CCCN1C(=S)NC2c3ccccc3OC1(C)C2C (centres undefined)	11	-1	0	7.5*	1	9
CSc1ccccc1C(=O)Nc1nc(-c2ccc(C#N)cc2)cs1	-7	-2	0	3	/	/
CCCC(CCC)C(=O)Nc1ccncc1	11	-3	1	8.7*	1	5
CCN(CC)CC(=O)Nc1ccc2c(c1)OCO2	3	-2	0	0	/	/
COc1cccc(NC(=O)CN(C2=NC3CS(=O)(=O)CC3S2)c2ccccc2F)c1 (centres undefined)	4	4	0	5.0*	0	-7
Cc1nc2ncnn2c(N2CCC(C(=O)Nc3ccc(F)cc3)CC2)c1C	-11	8	0	5.4*	0	9
O=C(CCN1c2ccccc2Sc2ccccc21)N1CCOCC1	9	4	0	5.8*	-1	-1
Oc1oc(-c2ccccc2Br)nc1C=Nc1ccc(I)cc1	6	-1	0	9.3*	0	2
CC(C)c1ccccc1OCC(=O)Nc1nccs1	-2	4	0	-1	/	/
CCCCCCCCCCCCCCCC(=O)SCCOP(=O)(O)OCC[N+](C)(C)C	-2	/	/	5.4*	2	15
c1ccc(CN2CCC(Nc3nc(Nc4ccccc4)nc4c3ncn4-c3ccsc3)CC2)cc1	8	8	0	-1	/	/
O=c1c(-c2ccc(O)cc2)coc2cc(OC3OC(CO)C(O)C(O)C3O)cc(O)c12 (centres undefined)	-12	15	0	0	/	/
O=C(NCCn1ccc2ccccc21)c1ccc(-n2cc(NC(=O)c3ccoc3)cn2)cc1	8	-8	0	0	/	/
COc1cc(OC)cc(-n2nc(C(=O)N3CCN(Cc4ccccc4)CC3)c3ccccc3c2=O)c1	11	28	0	0	/	/
COc1ccc(-c2noc(C3CCCN(C(=O)c4c(F)cccc4F)C3)n2)cc1OC (centres undefined)	-10	9	0	2	/	/
O=C(CSc1nc2ccccc2c(=O)[nH]1)N1CCc2ccccc2C1	15	-2	0	0	/	/
O=[N+]([O-])c1cccc(C2SCCN2S(=O)(=O)c2ccc(Br)cc2)c1 (centres undefined)	12	5	0	5.8*	-1	-17
SMILES	MITF inh	TEAD-YAP block	FBW7 act	GPR151 ag	GPR151 conf act	GPR119 counter
Cc1ccccc1NC(=O)C1CC(=O)OC1(C)C (centres undefined)	-5	-6	0	-1	/	/
O=[N+]([O-])c1ccc(-c2nsc3c(N4CCCC4)ncnc23)cc1	18	-25	0	1	/	/
Cc1nc(N2CCN(C)CC2)c2c(C)c(C(=O)N3CCC(Cc4ccccc4)CC3)sc2n1	11	3	0	7.1*	-1	-9
O=C(CSc1ncn[nH]1)c1ccc(O)cc1O	-9	-1	0	-4	/	/
C=CCNC(=O)c1ccc(OCC(=O)C2CC2)cc1	0	-1	0	0	/	/
Cc1cnc(C(=O)OCC(=O)c2cc(C)n(CCc3ccc(F)cc3)c2C)cn1	2	0	0	8.1*	1	8
COc1ccccc1OCCN1CCCCC1	27	10	0	-1	/	/
CCC(=O)N1CCc2cc(S(=O)(=O)CCC(=O)NC3CCCCCC3)ccc21	5	-7	0	5.0*	0	1
CCOc1ccc(C(=O)NCC2CCCN2S(=O)(=O)c2ccccc2)cc1 (centres undefined)	4	-8	0	5.6*	0	-14
N#Cc1c(N)nc(SCC(=O)O)c(C#N)c1-c1ccc(O)cc1	-9	-3	0	5	/	/
Cc1cc(C)cc(Oc2coc3cc(OC(=O)C4CCCCC4)ccc3c2=O)c1	-8	4	0	1	/	/
Cc1cccc(C)c1NC(=O)N/N=C\c1ccccc1	7	-10	0	0	/	/
COc1cc(Br)c(C2C(C#N)=C(N)Oc3cc4c(cc32)OCO4)cc1OC (centres undefined)	4	-3	0	9.1*	0	3
COc1cc(NC(=O)c2cc(Cl)ccc2[N+](=O)[O-])c(OC)cc1Cl	0	6	0	1	/	/
C#CCCCO/N=C1\C[C@@H](O)[C@@H](O)[C@@H]2[C@@H]3C(=O)N([C@@H](C)c4ccccc4)C(=O)[C@@H]3CC[C@H]12	14	/	0	9.5*	1	6
Cc1cc(C)nc(SCC(=O)OC2CC(C)CCC2C(C)C)n1 (centres undefined)	2	13	0	2	/	/
CCOc1ccc(CN2CCN(Cc3ccccc3OC)CC2)cc1	44	9	0	1	/	/
Cn1c(N)c(S(=O)(=O)N2CCN(c3ccccc3Cl)CC2)c(=O)n(C)c1=O	7	-9	0	26*	1	3
CCOc1ccc(NC(=O)C2=CCN(S(=O)(=O)c3ccccc3)CC2)cc1	-4	-4	0	5.4*	0	2
CCc1cccc(CC)c1NC(=O)C1CC(=O)N(c2ccc(F)cc2)C1 (centres undefined)	12	10	0	1	/	/
O=C(O)c1cc2c([nH]c1=O)CCCC2	6	1	0	1	/	/
COC(=O)C1=C(C)NC(=O)/C1=C\c1cc(C)n(-c2ccccc2C(F)(F)F)c1C	-7	-4	0	3	/	/
Cn1c(=O)c2c(nc(NCCOCCO)n2Cc2ccc(Cl)c(Cl)c2)n(C)c1=O	-3	-10	0	5.2*	1	6
O=C(CCl)Nc1ccc(S(=O)(=O)N2CCCCC2)cc1	-3	9	0	0	/	/
